# In the library only some 11% were active in any assay of this set; here they are far more common.
# USP17 block: inhibitors of human USP17 deubiquitinase | A8MUK1 | purified USP17, Ub-rhodamine cleavage fluorescence, 3 h | actives 6.5% (n = 47,000) | inhibition, % at 50 µM
# USP28 inh: inhibitors of human USP28 deubiquitinase; Q96RU2; purified USP28, Ub-rhodamine cleavage fluorescence, 30 min; inhibition, % at 25 µM; actives 3% (n = 47,000); AID 1645857
# USP30 block: blocks human USP30 ubiquitin-rhodamine cleavage; Q70CQ3; purified USP30, Ub-rhodamine cleavage fluorescence; inhibition, % at 25 µM; actives 5.3% (n = 47,000)
# Target sequence (Q70CQ3 whole entry, looked up): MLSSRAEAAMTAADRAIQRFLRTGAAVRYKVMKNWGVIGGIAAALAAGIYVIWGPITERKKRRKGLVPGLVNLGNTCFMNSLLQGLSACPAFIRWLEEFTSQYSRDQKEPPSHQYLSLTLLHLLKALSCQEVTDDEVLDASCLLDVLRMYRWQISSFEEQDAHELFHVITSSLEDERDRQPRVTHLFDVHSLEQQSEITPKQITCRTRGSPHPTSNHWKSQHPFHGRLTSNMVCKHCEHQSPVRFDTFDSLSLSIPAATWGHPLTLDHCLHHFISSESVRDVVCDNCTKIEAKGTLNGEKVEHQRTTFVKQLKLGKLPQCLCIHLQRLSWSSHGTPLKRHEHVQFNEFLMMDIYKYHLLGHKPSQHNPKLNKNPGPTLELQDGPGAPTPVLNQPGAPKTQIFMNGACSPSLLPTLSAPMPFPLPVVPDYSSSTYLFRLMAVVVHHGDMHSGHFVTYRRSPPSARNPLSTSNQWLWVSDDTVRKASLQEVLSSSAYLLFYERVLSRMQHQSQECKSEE
# OTUD3 block: blocks human OTUD3 ubiquitin-rhodamine cleavage; purified OTUD3, Ub-rhodamine fluorescence, 2 h; inhibition, % at 25 µM; actives 0.7% (n = 47,000)
# Active calls of the source: *; . = not tested or not shown. Cut-off read from the data, not from the text of the source: active = inhibition above about 30%; inactive = the rest.
SMILES,USP17 block,USP28 inh,USP30 block,OTUD3 block
Cc1sc(NC(=O)CN2CCCC2)nc1-c1ccc2c(c1)CCN2S(=O)(=O)c1ccccc1,39.3*,3.1,-16.4,-8.5
O=C(Nc1ccccc1-c1nc2ccccc2[nH]1)c1ccc(Br)cc1,-11.6,-10.4,-6.7,-4.4
O=C(O)c1cc(NC(=O)C(Sc2cccc(NC(=O)c3ccccc3F)c2)c2ccccc2)ccc1O (stereo not drawn),-15.7,-36.7,-166.7,-50.5
COc1cccc(Cc2nc(-c3cn(-c4cccc(F)c4)nn3)no2)c1,17.4,31.9*,35.9*,22.6
CCn1c(NC(=O)c2cccnc2N2CCCC2)nc2ccccc21,-6.6,-0.4,3.3,-1.3
Cc1ccc(-c2c(NC(=O)c3cccc([N+](=O)[O-])c3)n(C)c3ccccc3c2=O)cc1,14.6,14.4,32.4*,3.6
CCn1nc(NS(=O)(=O)c2ccc(F)cc2)c2cc3ccccc3nc21,12.6,0.7,-5.8,6.7
Cc1cc(NC(=O)CN2CCCN(S(=O)(=O)c3ccc(F)cc3)CC2)ccc1Br,35.1*,18.3,37.6*,0.9
O=C1C/C(=C\c2cccc(Cl)c2)Cc2ccccc21,25.8,53.7*,39.0*,26.8
O=C(c1cncnc1)N1CCCC(c2ncc(Cc3ccccc3F)o2)C1 (stereo not drawn),-0.6,0.2,-18.2,-6.6
COc1ccccc1N1CCN(C(=O)c2ccc3c(c2)N(Cc2cc(C)ccc2C)C(=O)c2ccccc2S3=O)CC1 (stereo not drawn),20.3,18.4,50.8*,12.5
CN1C(=O)c2ccccc2C(=O)[C@@]2(C)CN(CC(C)(C)C)C[C@@H]12,-32.0,0.1,3.3,-0.1
O=S(=O)(c1ccccc1)c1cnc(-c2ccccc2)nc1Oc1ccc(F)cc1F,15.4,13.3,36.2*,-3.4
O=C(Cn1cnc2onc(-c3ccccc3F)c2c1=O)NCCc1ccccc1,-8.8,-0.3,-20.7,1.4
Cc1cc2ncc3c(n2n1)CCN(c1ccc([N+](=O)[O-])cc1)C3,32.6*,-2.9,-237.4,-43.1
CCn1ccc2c(cc(C(=O)Nc3cccc(C)c3C)n2C)c1=O,-16.3,31.2*,-6.4,-4.1
Cc1ccc2c(C)c(C(=O)N(Cc3ccc(Cl)cc3)Cc3ccco3)oc2c1C,34.8*,10.6,0.0,18.1
CCCCCNc1ncnc2c1CN(C1CCNC1)C(=O)CN2C (stereo not drawn),-50.3,-6.1,-13.2,-4.5
COc1ccc(C)cc1NC(=O)Cc1csc(NC(=O)c2ccc(=O)[nH]c2)n1,71.1*,22.8,-75.3,10.2
O=C(Nc1ccc2c(c1)OCO2)c1cc(-c2ccco2)on1,44.3*,30.3*,-17.9,17.4
CNc1cc(C)nc(C2COCCN2C(=O)Cc2c(C)n[nH]c2C)n1 (stereo not drawn),3.8,3.0,2.1,7.3
O=C(NCc1ccccc1Cl)c1csnn1,-30.1,1.8,1.2,0.9
Cc1c(CC(=O)N2CCN(c3ccccn3)CC2)c(=O)oc2cc(O)ccc12,-5.2,10.7,4.3,19.7
Cc1ccc2c(Nc3ccccc3)c(-c3nc(C)no3)cnc2n1,-14.4,12.1,-27.1,-1.9
CN1C(=O)COc2cc(-c3noc(C(=O)NCCc4ccccc4)n3)ccc21,9.1,12.7,15.5,9.7
SMILES,USP17 block,USP28 inh,USP30 block,OTUD3 block
Cc1ccc(C)c(CN2C(=O)c3ccccc3S(=O)c3ccc(C(=O)N4CCN(c5ccccn5)CC4)cc32)c1 (stereo not drawn),18.0,24.3,38.9*,7.3
COc1ccc(C(=O)c2c[nH]cc2-c2ccc(C)cc2)cc1OC,31.2*,-2.6,13.0,0.9
COc1cccc(CC(=O)N2CC[C@@H]3CN(CC(C)C)S(=O)(=O)[C@@H]3CC2)c1,.,12.1,21.1,8.6
COc1cccc(NC(=O)COc2cccc(-n3cnnn3)c2)c1,-0.3,28.5,12.1,20.6
Cc1ccc(NC(=O)c2cc(CN3CCCC3)on2)cc1C,.,4.8,-24.3,-4.6
O=C(Nc1ccccc1Cl)c1csc(Cc2c(Cl)cccc2Cl)n1,37.5*,10.0,48.1*,20.0
COc1ccccc1-c1noc2ncnc(NCc3ccco3)c12,-1.2,-0.1,-23.2,1.3
Cc1c(CN2CCC(C(=O)Nc3cccc(-c4cccc(F)c4)c3)CC2)cnn1C,-4.1,23.3,31.2*,-10.0
O=C(CSc1nc2ccccc2[nH]1)c1c[nH]c2ccccc12,20.1,-2.1,32.6*,0.0
CC(=O)C1=C(O)[C@]2(O)C(=O)c3c(c(C)c4ccc(C)c(O)c4c3O)C[C@H]2[C@@H](N)C1=O,59.8*,61.3*,-37.5,67.1*
CC(=O)c1cccc(NC(=O)CSc2nnc(-c3ccncc3)n2Cc2ccccc2)c1,-0.3,0.0,-10.2,-2.2
CCC(=O)c1cn(CC(=O)Nc2cccc(C)c2)c2ccccc12,7.2,7.2,0.5,-1.3
COc1cccc(OC)c1C(=O)Nc1c(NCc2ccccc2)c2ccccc2oc1=O,30.5*,17.8,16.8,13.4
O=C(C[C@@H]1CCN2C[C@@H]1CCCOc1ccccc1CN(C(=O)c1cccnc1)CC2=O)N1CCOCC1,77.9*,85.9*,92.3*,7.3
Cc1c(-c2nnc(-c3ccccc3Cl)o2)nnn1-c1ccccc1,2.8,34.8*,80.8*,5.8
Cc1ccc(Cl)cc1NC(=O)c1ccn(COc2ccccc2F)n1,0.3,34.9*,-0.2,5.1
O=C(Nc1ccc2c(c1)OCCO2)c1cc(CN2CCCC2)on1,-7.5,63.3*,-24.3,-9.0
COc1ccc(C(=O)Nc2cnc(N3CCCCCC3)nc2)cc1,-2.5,43.7*,-9.2,-0.2
Cc1nc2ccc(NC(=O)Nc3ccccc3F)cc2s1,-12.1,40.4*,-37.0,-14.3
Fc1cccc(CNc2cc(-n3ccnc3)ncn2)c1,3.9,31.9*,15.3,4.6
Clc1ccccc1C1Nc2ccccc2S1 (stereo not drawn),-0.1,10.5,-20.9,-6.7
CC1(C)Cc2c(c(N3CCOCC3)nc3sc4c(SCCO)ncnc4c23)CO1,-0.7,.,.,-1.3
Cc1cccc(CNC(=O)C2CCN(c3cnc(N4CCOCC4)nc3)CC2)c1,-13.9,-8.7,-18.7,-8.6
O=C(Cc1ccc(-n2c(=O)c3sccc3n(Cc3ccc(F)cc3)c2=O)cc1)NCCc1ccccc1,66.9*,.,.,-7.8
CC(=O)c1ccccc1NC(=O)Cc1ccc(-c2ccccc2)cc1,-11.6,-12.2,-273.6,-64.5
SMILES,USP17 block,USP28 inh,USP30 block,OTUD3 block
CCCCc1nc2sc3c(SCC(=O)OC)ncnc3c2c2c1CCC2,-5.5,25.7,-13.3,-9.4
CC(C)CCN1CCc2cc(C(=O)N3CCCC3)c(N(C)C)nc2CC1,-4.6,-5.2,-9.5,-3.8
Cc1ccc(NC(=O)c2nnn(-c3ccccc3)c2C)c(C)c1,7.0,-6.3,1.3,-3.0
Cc1c(C2CCCN(C(=O)c3ccn(C)n3)C2)n2c(nc1=O)CCC2 (stereo not drawn),19.5,5.4,37.0*,25.5
Cc1ccc(C)c(NC(=O)Cn2cc(C(=O)C3CC3)c3ccccc32)c1,62.4*,57.0*,75.8*,15.1
NS(=O)(=O)c1ccc2nc(NC(=O)C3COc4ccccc4O3)sc2c1 (stereo not drawn),0.0,-0.2,-13.9,-1.8
COc1ccc(Cn2c(SCC(=O)Nc3cc(C)[nH]n3)nc3nccnc3c2=O)cc1,48.3*,17.0,48.9*,6.8
